# Assay results as given in PubChem BioAssay AID463173 (ICCB-Longwood Screening Facility, Harvard Medical School, 2010).
# Screen size: about 52,000 compounds; about 4,300 (8.3%) were called active. Rule as the data show it: active = survival mostly below about 52% (no sharp cut-off); inactive = mostly above about 56%. The list comes from a sample in which actives are over-represented; it also holds similar structures and randomly drawn compounds.
# Tested on: DeltatarO mutant
# Experiment: S. aureus survival, RN4220 and DeltatarO strains – OD600, teichoic acid synthesis inhibitors, primary screen (AID 463173)
# Conditions: S. aureus RN4220 wild type/DeltatarO growth, OD600, 18 h, hits give low values, screened at 18.75 µg/mL (by protocol)
row,Compound,survival
1,O=C(c1ccc(F)cc1)n1nc(-c2cccnc2)nc1NCc1ccccc1,71% (inactive)
2,COc1ccc(OC)c(NC(=O)CSc2nc3ccccc3nc2N2CCCCC2)c1,5% (active)
3,COc1ccc(-n2ccnc2SCC(=O)Nc2ccc3c(c2)OCO3)cc1,105% (inactive)
4,Cc1c(-c2ccc(Cl)cc2)c(=O)oc2c(CN3CCOCC3)c(O)ccc12,82% (inactive)
5,COc1ccc(N2CCN(C(=O)c3cc4cc5ccc(Cl)cc5nc4o3)CC2)cc1,86% (inactive)
6,CCC(C(=O)Nc1cccc(Cl)c1C)n1nc(C)c2sc3ccccc3c2c1=O (stereo not drawn),72% (inactive)
7,CC(C)=CCC(C)(C)C1OCCN1C(=O)Nc1ccccc1 (stereo not drawn),95% (inactive)
8,CCc1c(C)c(C#N)c2nc3ccccc3n2c1Nc1cccc(C(F)(F)F)c1,39% (active)
9,COc1ccc2nc(NC(=O)c3nc(S(=O)(=O)Cc4ccccc4)ncc3Cl)sc2c1,77% (inactive)
10,Cc1ccc(S(=O)(=O)c2nnn3c2nc(NC2CCCCCC2)c2sccc23)cc1C,-4% (active)
11,Cc1cc2nc(-c3ccc(NC(=O)c4ccc(OCC(C)C)cc4)cc3)oc2cc1C,78% (inactive)
12,CCc1ccc(CNC(=O)CSc2cc(=O)n(CC)c3ccccc23)cc1,87% (inactive)
13,COc1ccc(N2CCN(Cc3nc(-c4ccc(C)cc4)no3)CC2)cc1,48% (inactive)
14,O=C1CC(c2nnc(Cc3ccc(F)cc3Cl)o2)CN1c1ccccc1 (stereo not drawn),133% (inactive)
15,COc1ccc(S(=O)(=O)N(Cc2nc(-c3cccc(C)c3)no2)C2CCCCC2)cc1,57% (inactive)
16,CC1CCN(C(=O)COc2ccc(C(C)C)cc2)CC1,86% (inactive)
17,COc1ccc(CCNC(=O)c2ccc3c(c2)CCN3S(=O)(=O)c2ccc(Cl)cc2)cc1,50% (inactive)
18,COc1cc(-c2nc(-c3cccc(Cl)c3)c(-c3ccccc3)[nH]2)cc(OC)c1OC,126% (inactive)
19,COc1cccc(CSc2nc3cc(OC)c(OC)cc3c3nc(CCn4nc(C)cc4C)nn23)c1,60% (active)
20,O=C(Nc1ccc2oc(-c3ccc4ccccc4c3)nc2c1)c1ccc(Cl)c(Cl)c1,83% (inactive)
21,O=C(Nc1ccc2nc(SCCOc3ccccc3)sc2c1)c1ccco1,99% (inactive)
22,O=C(Cc1cccs1)NC1CC(=O)N(c2ccc(Cl)cc2)C1 (stereo not drawn),67% (inactive)
23,CCOc1ccc(-c2cn3c(n2)sc2cc(C(=O)NCCCN4CCCCC4)ccc23)cc1,-1% (active)
24,CC(=O)Nc1cccc(-c2nc3ccccc3o2)c1,107% (inactive)
25,CCC(=O)N1CCc2cc(S(=O)(=O)NC(CC(C)C)C(=O)NCc3cccc(OC)c3)ccc21 (stereo not drawn),73% (inactive)

row,Compound,survival
1,COc1ccc(-n2nc(C(=O)N3CCC(C)CC3)c3c4ccccc4n(C)c3c2=O)cc1Cl,87% (inactive)
2,Oc1c(C(c2ccccc2)N2CCN(Cc3ccccc3)CC2)sc2nc(-c3ccco3)nn12 (stereo not drawn),37% (active)
3,Cc1ccc(CNC(=O)c2nc(SCc3ccc(F)cc3)ncc2Cl)cc1,71% (inactive)
4,CC1Cc2ccccc2N1S(=O)(=O)c1nnc(NC(=O)c2ccccc2)s1 (stereo not drawn),12% (active)
5,CC(=O)Nc1nonc1-c1nnc(SCC(=O)Nc2cccc(F)c2)n1-c1ccccc1,19% (active)
6,Cc1nc2nc(SCC(=O)NCCc3ccccc3)nn2c(C)c1Cc1c(F)cccc1Cl,37% (active)
7,Cc1ccc2nc(N3CCN(c4ccc(F)cc4)CC3)c3nnnn3c2c1,55% (inactive)
8,Cc1ccc2c(c1)NC(=O)c1cccnc1O2,94% (inactive)
9,O=C(CN1CCC(n2nnc3cc(C(F)(F)F)ccc32)CC1)Nc1ccc(N2CCCC2)cc1,86% (inactive)
10,CCN1CCN(c2csc3ccc(C)cc3c2=O)CC1,74% (inactive)
11,COCCn1c(=NC(=O)c2ccc3c(c2)OCCO3)sc2cc(NC(C)=O)ccc21,94% (inactive)
12,O=C(CCn1c(=O)c2sccc2n(Cc2ccccc2F)c1=O)NCc1ccc2c(c1)OCO2,84% (active)
13,CCc1nn(CC(=O)NCc2ccc(C)cc2)c(=O)c2cc3occc3n12,105% (inactive)
14,COCCCNC(=O)c1cc2c(=O)oc3ccc(C)cc3c2s1,68% (inactive)
15,O=C1C2=C(Nc3ccccc3SC2c2ccc(Cl)c(Cl)c2)c2ccccc21 (stereo not drawn),22% (active)
16,CN(C(=O)CSc1nc2ccccc2n1Cc1cccc(C(F)(F)F)c1)c1ccccc1,66% (inactive)
17,Cc1cc(OCC(=O)Nc2cc(-c3nc4ccccc4[nH]3)ccc2C)ccc1Cl,96% (inactive)
18,CCn1c(=O)c(=O)n(CC)c2cc(N3CCCCC3)c(NC(=O)c3ccccc3OC)cc21,91% (inactive)
19,CS(=O)(=O)Nc1ccc(-c2nc3ccccc3s2)cc1,48% (inactive)
20,COc1ccccc1CNS(=O)(=O)c1ccc2c(c1)NC(=O)CC(=O)N2,89% (inactive)
21,COc1cccc(CNC(=O)Cn2c(=O)n3nc(-c4cccc(F)c4)nc3c3ccccc32)c1,77% (inactive)
22,Cc1ccc2nc(N3CCN(c4cccc(Cl)c4)CC3)c3nnnn3c2c1,88% (inactive)
23,COc1ccc(-n2cc(C(=O)NCCc3cc(OC)ccc3OC)c3ccccc3c2=O)cc1,55% (active)
24,Cc1nc2sc(C)c(C)n2c(=O)c1S(=O)(=O)N1CCN(c2ccccc2F)CC1,68% (inactive)
25,COCCn1c(=O)[nH]c2cc(C(=O)N3CCN(c4ccc(F)cc4)CC3)ccc2c1=O,70% (inactive)

row,Compound,survival
1,CCOC(=O)c1c(NC(=O)c2ccccc2OCC)sc2c1CCC(CC)C2 (stereo not drawn),-2% (active)
2,Cc1cccc(N2CCN(c3ncnc4c3nc3n4CCCCC3)CC2C)c1 (stereo not drawn),101% (inactive)
3,COc1cc(Nc2ncnc3onc(-c4ccc(Cl)cc4)c23)cc(OC)c1,94% (inactive)
4,Cc1ccc(OCC(=O)Nc2cc(-c3nc4ccccc4[nH]3)ccc2C)c(C)c1,78% (inactive)
5,CCSc1nc2ccccc2c(OCc2ccccc2Cl)c1C(=O)OC,64% (inactive)
6,Cc1cc(C)cc(NC(=O)CSc2nncn3c2cc2occc23)c1,46% (active)
7,Cc1ccc2oc(C(=O)N(Cc3ccc(N(C)C)cc3)CC3CCCO3)c(C)c2c1 (stereo not drawn),93% (inactive)
8,CCCCOc1cccc(C(=O)Nc2cccc3ccc(C)nc23)c1,75% (inactive)
9,COc1ccc(-n2nc(C(=O)N3CCCC(C)C3)c3c4ccccc4n(C)c3c2=O)cc1 (stereo not drawn),74% (inactive)
10,COc1ccc(-c2nn(-c3ccc(C)c(Cl)c3)c3c2cnc2cc(OC)c(OC)cc23)cc1,94% (inactive)
11,COc1ccc(CNC(=O)c2ccc(CSc3nc4ccncc4n3Cc3ccccc3F)cc2)cc1,62% (inactive)
12,CCc1ccccc1NC(=O)Cn1c(=O)n(CCCS(=O)(=O)C2CCCCC2)c(=O)c2ccccc21,86% (inactive)
13,COc1ccc(CNC(=O)CN2C(=O)COc3ccccc32)c(OC)c1,89% (inactive)
14,COc1ccc(N2CCN(S(=O)(=O)c3c(C)nc4sc(C)cn4c3=O)CC2)cc1,92% (inactive)
15,Cn1nnnc1SCCCNCc1cccc(OCc2ccc(Cl)cc2)c1,-3% (active)
16,COc1ccccc1-c1nnc(C2CCN(S(=O)(=O)c3ccccc3)CC2)o1,84% (inactive)
17,COc1ccc(NC(=O)CCS(=O)(=O)c2nc(-c3ccc4c(c3)OCO4)cc(C(F)(F)F)n2)cc1,103% (inactive)
18,N#C/C(=C\c1ccc(F)cc1)c1nc(-c2ccc(-c3ccccc3)cc2)cs1,69% (inactive)
19,CCn1c(CC2C(=O)N(C)c3ccc(Br)cc32)nc2ccccc2c1=O (stereo not drawn),70% (inactive)
20,Cc1cc2c(cc3c(SCc4cccc(F)c4)nnc(C)n32)o1,68% (inactive)
21,COc1ccc(NC(=O)c2cc(S(=O)(=O)N3CCOCC3)ccc2OC)cc1,89% (inactive)
22,CCc1c(C)c2ccc(O)c(CN3CCN(c4cc(Cl)ccc4C)CC3)c2oc1=O,54% (inactive)
23,CCOC(=O)c1ccc(NC(=O)CCc2c(C)nc3cc(-c4ccc(OC)cc4OC)nn3c2C)cc1,62% (inactive)
24,CCOc1ccc(-n2c(=O)c3c(C)c(C)sc3n(CC(=O)C(C)(C)C)c2=O)cc1,121% (inactive)
25,COc1ccc(-c2noc(-c3ccc(NCCc4ccccc4)c([N+](=O)[O-])c3)n2)cc1OC,57% (inactive)

row,Compound,survival
1,Cc1c(C)n(Cc2ccccc2)c2ccc(C(=O)NCCc3ccccc3Cl)cc12,84% (inactive)
2,CC(=O)O/N=C1/CC(C)(C)Cc2onc(C)c21,76% (inactive)
3,N#CC(C#N)=Cc1cn(CC(=O)Nc2ccccc2)c2ccccc12,66% (inactive)
4,Cc1ccc(-n2c3c(cc(C(=O)Nc4ccccc4C(N)=O)c2=O)C(=O)CC(C)(C)C3)cc1,49% (inactive)
5,CCOc1ccc(NS(=O)(=O)c2ccc3[nH]cc(C(=O)NCCOC)c(=O)c3c2)cc1,72% (inactive)
6,Cn1c(=O)c2c(nc(N3CCOCC3)n2Cc2ccccc2Cl)n(C)c1=O,46% (active)
7,CCCOc1ccc(C(=O)N(Cc2ccc(N(C)C)cc2)CC2CCCO2)cc1 (stereo not drawn),64% (inactive)
8,Fc1ccc(N2CCN(c3ncnc4onc(-c5ccc(Cl)cc5)c34)CC2)cc1,65% (inactive)
9,CCOc1ccccc1N1CC(c2nc3ccccc3n2CCCCOc2cc(C)ccc2C)CC1=O (stereo not drawn),47% (active)
10,COc1cc(C(Nc2ccc(S(=O)(=O)N3CCCC3)cc2)C(=O)NC(C)(C)C)cc(OC)c1OC (stereo not drawn),77% (inactive)
11,O=C(CNC(=O)c1ccccc1)OCc1cc(=O)n2nc(C3CCCCC3)sc2n1,90% (inactive)
12,CCOC(=O)C1CCN(c2cc(C)c(C#N)c3nc4ccccc4n23)CC1,100% (inactive)
13,CCS(=O)(=O)N1N=C(c2ccc(C)cc2)CC1c1cc2ccc(OC)cc2nc1Cl (stereo not drawn),44% (active)
14,c1ccc(-n2nc3ccc4nonc4c3n2)cc1,86% (inactive)
15,Cc1ccc2cc(CN(C(=O)c3cccc(Cl)c3)c3ccccc3)c(=O)[nH]c2c1,74% (inactive)
16,CCc1ccc2[nH]c(=O)c(C(c3nnnn3C3CCCC3)N(Cc3ccccc3)Cc3ccco3)cc2c1 (stereo not drawn),104% (inactive)
17,CC(C)c1ccc(OCC(=O)N(Cc2cccs2)C2CCS(=O)(=O)C2)cc1 (stereo not drawn),51% (active)
18,COCCn1c(SCC(=O)c2c[nH]c3ccccc23)nc2cc(C(=O)NC(C)C)ccc2c1=O,55% (inactive)
19,Cc1nn(C)c2c1c(C(F)(F)F)cc(=O)n2C(C)C(=O)NCCc1ccc(Cl)cc1 (stereo not drawn),81% (inactive)
20,COC(=O)c1ccc(NC(=O)CSc2nnc3c4ccccc4n(C(C)C)c3n2)cc1,52% (inactive)
21,COc1cccc(CNC(=O)CN(c2ccc(C(C)C)cc2)S(=O)(=O)c2c(C)n[nH]c2C)c1,56% (inactive)
22,Cc1ccc(Cn2c(C(=O)O)c(CNCc3ccccc3Cl)c3ccc(C)cc32)cc1,58% (inactive)
23,CSc1ccc(CCNC(=O)C2CCCN(S(=O)(=O)N(C)c3ccc(F)cc3)C2)cc1 (stereo not drawn),74% (inactive)
